Results on eight molecules are retold here after PubChem BioAssay (NCATS).

Records with an inconclusive call do not appear. The source made the active and inactive calls. The call rests on the fitted dose curve; in most records, active means well fitted curve in the direction sought with a large enough effect; inconclusive means small, poorly fitted or top-dose-only effect, or another doubt; inactive means no such curve, though single readings can be large; an effect the other way counts as inactive or inconclusive.

The target in assay [1] is N-terminal Xaa-Pro-Lys N-methyltransferase 1 (Homo sapiens) (UniProt Q9BV86). The assay can be described thus: qHTS Assay for Inhibitors of N-terminal methyltransferase 1 (NTMT1): LOPAC validation of the NTMT1 SAHH-coupled ThioGlo3 Assay (AID 1347143).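 Further: SAH from peptide methylation measured as thiol fluorescence via SAHH coupling and ThioGlo3; nearly all actives have a fitted effect of over 70% in size.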 Further: potency means the concentration at half of the fitted maximal effect. The note with it: recombinant NTMT1, SAHH-coupled ThioGlo3 fluorescence; series mostly up to 114 µM. In a few lines:
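Inhibition of NTMT1 methylation of peptide SPKRIA is followed by converting SAH with SAHH and labelling the released thiol with ThioGlo3. Plates are read at 340/450nm before and 30 min after reagent addition, both at room temperature.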

In assay [2] the test system is Zika virus NS2B-NS3 protease (unlinked). The assay can be described thus: Optimization of GU AMC qHTS for Zika virus inhibitors: Unlinked NS2B-NS3 protease assay (AID 1347151). Further: nearly all actives have a fitted effect of over 80% in size. Further: potency means the concentration at half of the fitted maximal effect. Particulars: recombinant ZIKV NS2B-NS3 protease, fluorogenic AMC substrate; series mostly up to 52.5 µM. In a few lines:
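In this qHTS, compounds acted on 25 nM unlinked Zika NS2B–NS3 in pH 8.0 Tris/Tween buffer. Cleavage of an AMC peptide ran 15 min at room temperature, to about 20% conversion.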

The next assay concerns the target Furin (Homo sapiens) (UniProt P09958). The assay can be described thus: Furin counterscreen qHTS for Zika virus inhibitors (AID 1347149).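 Further: purified recombinant full-length human furin enzyme at 5 nM; fluorescence gain from furin cutting a BOC-RVRR-AMC peptide substrate over 15 min; top concentration of the series differs between compounds; nearly all actives have a fitted effect of over 70% in size.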 Particulars: furin enzymatic counterscreen, fluorogenic substrate; series mostly up to 57.5 µM. In a few lines:
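Fluorogenic cleavage of BOC-RVRR-AMC (2 microM final, Km ~15 µM) was monitored (ex 340, em 450 nm) at 37C after 15 min RT preincubation of 5 nM furin with compounds in HEPES pH 7.0 buffer with CaCl2 and Triton X-100. Percent inhibition was fitted to a 4-parameter Hill curve.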

Assay [3] deals with Zika virus NS2B-NS3 protease (linked construct). The assay can be described thus: Confirmatory screen NINDS AMC qHTS for Zika virus inhibitors (AID 1347152). Further: nearly all actives have a fitted effect of over 70% in size. Further: potency means the concentration at half of the fitted maximal effect. The note with it: Purified linked NS2B-NS3, AMC substrate fluorescence; series mostly up to 56.6 µM. In a few lines: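 Concentration-response confirmation used the NINDS linked protease (NS2B hydrophilic domain joined to NS3 protease domain), 1 nM, with a 15-min compound preincubation. Substrate, Nle-KRR-AMC at 10 microM, was read by UV fluorescence before and after 15 min.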

Assay [4] deals with Zika virus NS2B-NS3 protease (unlinked complex). The assay can be described thus: Confirmatory screen GU AMC qHTS for Zika virus inhibitors (AID 1347153). Further: nearly all actives have a fitted effect of over 70% in size. The note with it: Recombinant NS2B-NS3 protease, AMC substrate fluorescence; series mostly up to 57.1 µM. In a few lines:
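Unlinked NS2B-NS3 complex (25 nM) in 10 mM Tris-HCl pH 8.0, 0.01% Tween 20 preincubated 15 min with compound, then 10 microM Bz-Nle-KRR-AMC (Km 18.3 µM). Fluorescence change over 15 min, normalized, Hill-fitted.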

Sequence of N-terminal Xaa-Pro-Lys N-methyltransferase 1 (Homo sapiens) (Q9BV86 whole entry, looked up): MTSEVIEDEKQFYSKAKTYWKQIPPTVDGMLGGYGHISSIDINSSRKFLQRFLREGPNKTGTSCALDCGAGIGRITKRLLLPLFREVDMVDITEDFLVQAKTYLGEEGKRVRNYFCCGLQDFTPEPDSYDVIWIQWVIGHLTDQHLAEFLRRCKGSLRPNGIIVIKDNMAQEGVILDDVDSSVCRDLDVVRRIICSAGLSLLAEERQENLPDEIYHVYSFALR
Sequence of Furin (Homo sapiens) (P09958 whole entry, looked up): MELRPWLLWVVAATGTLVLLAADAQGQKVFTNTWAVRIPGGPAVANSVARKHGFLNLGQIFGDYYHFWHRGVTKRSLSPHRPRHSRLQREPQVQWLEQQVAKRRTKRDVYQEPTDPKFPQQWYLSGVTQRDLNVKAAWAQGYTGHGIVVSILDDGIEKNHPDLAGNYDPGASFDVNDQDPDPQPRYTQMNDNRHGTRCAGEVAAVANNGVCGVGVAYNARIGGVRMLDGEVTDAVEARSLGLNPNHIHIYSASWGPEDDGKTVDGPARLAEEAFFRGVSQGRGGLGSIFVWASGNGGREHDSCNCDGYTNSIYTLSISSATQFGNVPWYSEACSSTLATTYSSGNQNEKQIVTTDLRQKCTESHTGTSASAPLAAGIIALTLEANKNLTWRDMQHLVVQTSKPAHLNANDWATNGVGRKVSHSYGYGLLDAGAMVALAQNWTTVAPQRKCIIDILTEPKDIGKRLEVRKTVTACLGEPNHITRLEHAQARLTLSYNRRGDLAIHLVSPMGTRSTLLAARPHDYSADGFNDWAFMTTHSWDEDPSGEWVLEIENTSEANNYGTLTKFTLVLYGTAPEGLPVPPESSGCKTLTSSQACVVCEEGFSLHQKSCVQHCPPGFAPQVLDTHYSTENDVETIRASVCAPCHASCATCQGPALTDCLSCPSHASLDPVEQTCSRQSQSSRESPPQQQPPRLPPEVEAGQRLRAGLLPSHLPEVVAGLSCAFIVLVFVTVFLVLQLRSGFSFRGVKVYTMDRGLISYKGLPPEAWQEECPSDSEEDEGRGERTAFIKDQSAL

For `COc1ccc(OC)c(C(O)C(C)N)c1` (stereo not given), the Potency entry in assay [1] and in assay [2] was “inactive” in each case. Take `CCCC[N+]1(C)C2CC(OC(=O)[C@H](CO)c3ccccc3)CC1C1OC12` (stereo not given in full): the Potency result in assay [1] and in assay [2] was “inactive” in each case. As to `C[C@@H]1[C@@H]2Cc3ccc(O)cc3[C@@]1(C)CCN2CC1CC1`, the Potency entry (with Furin (Homo sapiens); in assay [2]) was “inactive” each time. With `COc1ccc2c(c1O)-c1cccc3c1[C@@H](C2)N(C)CC3`, the Potency in assay [1] was 56.2 µM (active); in assay [2], 29.9 µM (active). For the molecule `Oc1cc(Cl)c(Cl)cc1Cl`, the Potency entry with Furin (Homo sapiens) is “inactive”. As to `NNC(=O)c1ccc(O)cc1`, the Potency result in assay [1] and in assay [2] was “inactive” each time. Consider `C[C@@]1(C(=O)O)CC[C@]2(C)CC[C@]3(C)C4=CC(=O)c5cc(O)c(O)cc5[C@]4(C)CC[C@@]3(C)[C@@H]2C1`, for which the Potency result (with Furin (Homo sapiens); in assay [3]; in assay [4]) was “inactive” throughout.

For the molecule `CCCCCOc1cc2c(cc1-c1cc(/C=C/C(=O)O)ccc1O)C(C)(C)CCC2(C)C`, the Potency in assay [3] is 9.87 µM (active).
